A549 viability: A549 cytotoxicity, counter-screen for Nrf2 inhibitors; A549 ARE-Fluc cells, CellTiter-Fluor viability, 18-24 h; Potency, µM (titrated, usually from 46 µM), without a hit: at the highest dose activity change, negative = cytotoxicity, hits mostly inhibitors; 390,000 tested, 0.16% active; further: on the % scale 0 is the no-effect control and ±100 the full control effect
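Cytotoxicity counterscreen: CellTiter-Fluor fluorescence was measured in A549 ARE_Fluc cells after 18-24 h of compound exposure in a concentration series. The subsequent BugLite luminescent read reports ARE-luciferase activity.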
Nrf2 inh: blocks Nrf2 signaling. A549 ARE-Fluc reporter, luciferase luminescence, 18-24 h. Potency, µM (doses to about 46 µM), without a hit: top-dose activity change, negative = inhibition, most hits filed as inhibitors. 360,000 tested, 2.1% active. AID 504444; further: on the % scale 0 is the no-effect control and ±100 the full control effect; nearly all actives have a fitted effect of over 60% in size
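Nrf2 function is reported as luminescence of an ARE-controlled luciferase in A549 cells. Compounds were tested at several concentrations, and a CellTiter-Fluor read on the same wells flagged cytotoxicity.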
TrxR1 substrate: rat thioredoxin reductase 1 substrate activity | O89049 | purified TrxR1 substrate turnover, NADPH consumption readout | Potency, µM (series often up to 114 µM), for inactives: at the highest dose activity change, negative = substrate turnover | 390,000 tested, 0.01% active; further: on the % scale 0 is the no-effect control and ±100 the full control effect; nearly all actives have a fitted effect of over 50% in size
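Rat TrxR1, dispensed at 90 nM, was prereduced with 400 uM NADPH (final) for 5 min at ~22 deg C, then incubated with compound 15 min before 400 uM selenite. A first-read NADPH fluorescence drop versus no-compound background flagged substrates.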
GALK inh: galactokinase (human) inhibition. P51570. Purified GALK, Kinase-Glo residual ATP luminescence. Potency, µM (series often up to 57.5 µM), for inactives: at the highest dose activity change, negative = inhibition, most hits filed as inhibitors. 270,000 tested, 0.007% active; further: on the % scale 0 is the no-effect control and ±100 the full control effect
Target sequence (P51570 whole entry, looked up): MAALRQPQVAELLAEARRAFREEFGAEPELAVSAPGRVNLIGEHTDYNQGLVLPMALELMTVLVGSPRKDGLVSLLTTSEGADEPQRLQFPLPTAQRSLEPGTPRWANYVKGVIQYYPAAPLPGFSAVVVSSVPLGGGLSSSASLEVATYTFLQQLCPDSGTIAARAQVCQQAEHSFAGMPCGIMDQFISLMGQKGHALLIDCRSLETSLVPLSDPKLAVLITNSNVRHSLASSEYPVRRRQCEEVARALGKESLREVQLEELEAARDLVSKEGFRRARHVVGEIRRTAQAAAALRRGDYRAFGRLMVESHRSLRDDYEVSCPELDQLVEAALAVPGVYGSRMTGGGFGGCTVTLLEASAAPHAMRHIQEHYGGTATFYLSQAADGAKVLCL
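The enzyme phosphorylates galactose (100 uM) using ATP (35 uM); inhibition is detected as higher residual ATP, quantified by bioluminescence after 1 h reaction at room temperature, pH 8.0.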
Nrf2 activator: activators of Nrf2 (ARE) signaling; AID 624171; Potency, µM (titrated, usually from 46.1 µM), inactives show top-dose activation, hits mostly activators; 410,000 tested, 0.31% active; AREc32 ARE-luciferase reporter (MCF7-derived line), luminescence, 24 h; further: % of control where 0% means no effect; nearly all actives have a fitted effect of over 65% in size
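AREc32 cells carrying an ARE-driven firefly luciferase, 1000 cells/well in OPTI-MEM with 5% FBS, dosed after overnight attachment and incubated 24 hr at 37 deg C. Steady-Glo luminescence read after 30 min at RT.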
rTrxR1 inhibitor: inhibitors of rat thioredoxin reductase 1; Potency, µM (top dose mostly 114 µM), inactives show at the highest dose activity change, negative = inhibition, hits mostly inhibitors; O89049; 390,000 tested, 1% active; recombinant rTrxR1, NADPH fluorescence consumption, selenite substrate; further: on the % scale 0 is the no-effect control and ±100 the full control effect; nearly all actives have a fitted effect of over 65% in size
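Rat TrxR1 (90 nM in the dispensed reagent) was pre-reduced with 400 uM NADPH for 5 min at room temperature, then incubated with compound for 15 min. After 400 uM selenite was added, NADPH fluorescence (Ex 340/Em 450 nm) was followed for 8 min.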
Active calls of the source: *; ? = inconclusive; . = no result given; [ ] = remark or other dose. Most compounds without a hit are left out; they make up all but 3% or so of the library. The call rests on the fitted dose curve; in most records, active means well fitted curve in the direction sought with a large enough effect; inconclusive means small, poorly fitted or top-dose-only effect, or another doubt; inactive means no such curve, though single readings can be large; an effect the other way counts as inactive or inconclusive. Potency means the concentration at half of the fitted maximal effect.

SMILES	A549 viability	Nrf2 inh	TrxR1 substrate	GALK inh	Nrf2 activator	rTrxR1 inhibitor
Cc1cc(C(=O)c2ccccc2)c(NC(=O)CCl)s1	-4%	4%	-7%	-1%	19%	20µM*
CCc1nc(N)nc(N)c1-c1ccc(Cl)c(N=[N+]=[N-])c1	-6%	?	9%[57.1 µM]	.	3%	16%[11.4 µM]
Cc1cc(S(=O)(=O)Nc2cc3c(cc2NCc2ccccc2)n(C)c(=O)n3C)ccc1F	1%	?	73%	.	13µM*	2%
COc1ccc(Cn2c(C(=O)O)c(CNCCc3cc(OC)ccc3OC)c3ccc(C)cc32)cc1	?	?	-3%	.	-1%	9%
O=C(Nc1cccc(Cl)c1Cl)C1CC(=O)N(c2ccc(Br)cc2)C1 (configuration not stated)	-12%[1.84 µM]	7.3µM*	8%	-2%	-1%	8%
CC(C)Cc1nnc(NS(=O)(=O)c2ccc([N+](=O)[O-])cc2)s1	2%	-17%	-11%	-1%	-1%	8%[57.1 µM]
C=CCNC(=S)NNC(=O)c1ccc(OCCC)cc1	-7%	-3%	-6%	-5%	0%	-4%
CCOc1ccccc1CNC(=O)Cn1nc(C)c2c(C)n(-c3ccc(C)cc3)nc2c1=O	1%	9.2µM*	-3%	9%	9%	7%
CCOc1ccc(N2C(=O)CC(N3CCN(c4ccc([N+](=O)[O-])cc4)CC3)C2=O)cc1 (configuration not stated)	-17%	-20%	-3%	-5%	0%	25µM*
O=C(/C=C/c1ccccc1)Nc1nc(-c2ccncc2)cs1	?	13µM*	6%[57.1 µM]	12%	7%	10%[57.1 µM]
COc1ccccc1N1CCN(C(=O)CSc2ncnc3scc(-c4ccccc4)c23)CC1	-3%	18µM*	-1%	2%	2%	5%
CC1=C(c2ccc(C)cc2)S(=O)(=O)NC1=NCc1ccccc1Cl	-18%	-22%	0%	.	3%	-7%
Clc1ccccc1Nc1ncnc2c1nc1n2CCCCC1	3%	?	-2%	.	-1%	7%
O=C(NCCc1ccccc1)c1ccc2nc(-c3ccco3)c(-c3ccco3)nc2c1	-10%	-30%	-1%	0%	4%	3.2µM*
O=C1c2ccccc2CC1Sc1nnc(-c2ccccn2)o1 (configuration not stated)	7%	?	16%	10%	13µM*	?
CC[n+]1c(/C=C2\C=C(C)CC(C)(C)C2)sc2ccccc21	-13%[1.84 µM]	16µM*	6%	1%	?	?
COc1cccc(OCCSc2nc3ccccc3n2CC(=O)N2CCCCC2)c1	-15%	18µM*	4%	.	1%	10%
CCCCCCSc1ccc([C@H]2N[C@@](C)(C(=O)OC)[C@H]3C(=O)N(C)C(=O)[C@@H]23)cc1	0%	26µM*	0%[57.1 µM]	.	-1%	9%[57.1 µM]
Cc1cccc(/C=C(\c2nc3ccccc3[nH]2)S(=O)(=O)c2ccccc2)c1	?	23µM*	-4%	-2%	?	-65%
COC(=O)c1c(NC(=O)c2cc(=O)c3cc(C)cc(C)c3o2)sc2c1CCC2	3%	1%	3%	.	1%	19%
COC(=O)CNC(c1ccccc1)c1cc(Br)ccc1NC(=O)CCN1CCOCC1 (configuration not stated)	-14%	-43%	0%	-1%	4%	2.2µM*
Clc1ccc(C=Cc2ccccn2)cc1	3%	?	10%[57.1 µM]	.	8.9µM*	-5%[2.29 µM]
O=C(Nc1ccc(C(=O)OCc2cc(=O)n3c4c(sc3n2)CCCC4)cc1)c1ccccc1	-4%	.	9%[57.1 µM]	.	-1%	19%[57.1 µM]
COc1ccc2c(C)c(CC(=O)N3CCN(C(=O)C4COc5ccccc5O4)CC3)c(=O)oc2c1 (configuration not stated)	13%	23µM*	-6%	-4%	0%	26%
COc1ccc(-c2cc(OC(=O)c3ccc(Cl)cc3)c3c(C)oc(C)c3c(=O)c2)cc1	-12%	3%	-7%	.	13%	50µM*
SMILES	A549 viability	Nrf2 inh	TrxR1 substrate	GALK inh	Nrf2 activator	rTrxR1 inhibitor
COc1ccc(/C=N/NC(=O)c2ccco2)cc1Cn1nc(C)c([N+](=O)[O-])c1C	?	16µM*	-9%[57.1 µM]	-2%	4%	-7%[57.1 µM]
COc1ccc(C(=O)NC(Nc2ccc(C)cc2)C(Cl)(Cl)Cl)cc1 (configuration not stated)	?	21µM*	-3%	1%	4%	3%
Cc1ccc(-c2nc(NC(=O)c3cc(C(C)(C)C)nn3C)sc2C)cc1Cl	-5%	21µM*	3%[57.1 µM]	-3%	0%	13%[2.29 µM]
O=C(/C=C/c1c(F)cccc1Cl)c1ccc(O)cc1	-3%	-15%	3%	-4%	13µM*	?
CCOc1ccc(C(=O)c2cn(Cc3ccc(Cl)cc3)c3cc(OC)c(OC)cc3c2=O)cc1	15µM*	?	2%	.	0%	3%
CCn1nnc2cc(C(=O)Nc3ccc(C)c(Cl)c3)ccc21	-4%	?	-7%[57.1 µM]	.	0%	-2%[57.1 µM]
CC(C)N1CC=C2C(C#N)=C(N)C(C#N)(C#N)[C@H](c3ccoc3)[C@H]2C1	.	.	.	-4%	.	.
Cc1ccc(C2CC(c3cccs3)=NN2C(=O)CCl)cc1 (configuration not stated)	-26%	?	4%	3%	5%	13µM*
NC1=NC(=O)C(=Cc2ccccc2)S1	-3%	16%	-8%[11.4 µM]	.	5%	-20%[11.4 µM]
CN1C(=O)c2ccccc2Sc2ccc(NC(=O)COc3ccccc3)cc21	-14%	.	-2%[57.1 µM]	.	3%	14%[57.1 µM]
COc1ccc(Cc2nn3c(-c4ccccc4Br)nnc3s2)cc1	-3%	16µM*	5%	-2%	2%	-1%
C=C1C=C(C(F)F)n2ncc(C(=O)N3CCCCC3)c2N1	.	.	-1%	.	.	3%
Cc1ccc(/C=C/C(=O)Nc2cccnc2)o1	4%	?	4%[57.1 µM]	4%	6%	32µM*
Cc1nn(C)c(C)c1CNC(=O)c1nn2c(c1Cl)NC(c1cccs1)CC2C(F)(F)F (configuration not stated)	-12%	16µM*	9%[57.1 µM]	1%	3%	16%
CN(C)c1ccc(CNC(=O)C(Cc2ccccc2)NS(=O)(=O)c2ccc3c(c2)oc(=O)n3C)cc1 (configuration not stated)	-9%	18%	6%	.	5%	15%
CCOC(=O)C1=C(CC)OC(N)=C(C#N)C1c1cc(OC)ccc1OC (configuration not stated)	-4%	3%	-8%	0%	6%	2%
CCC(C)OC(=O)/C(C#N)=C\c1ccc(-c2ccccc2Cl)o1 (configuration not stated)	0%	-1%	-8%	.	20%	-5%
